Screens deposited in PubChem BioAssay by several laboratories.
CYP2C19 activ: activators of human cytochrome P450 2C19. P33261. recombinant CYP2C19, luciferin-H EGE luminescence; active compounds read high; 0 = fully inhibited enzyme, 1 = untreated enzyme. activation factor at 5 µM. 96,000 tested, under 10 active. AID 1025;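 active = activation factor of at least 2 at 5 µM in the primary screen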;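 note: 0 = wells with 2.5 mM tranylcypromine and 1 = vehicle-only wells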
CYP2C9 inhib: human CYP2C9 inhibition; P11712; CYP2C9 Supersomes, luciferin-H conversion, luminescence; inhibition, % at 5 µM; actives 20% (n = 96,000); AID 777;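 active = blocking of liver enzyme CYP2C9 beyond about 50% at 5 µM, limit read from the data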
CYP2C19 inhib: human CYP2C19 inhibition. CYP2C19 Supersomes, luciferin-H EGE luminescence, 30 min. inhibition, % at 5 µM. actives 21% (n = 96,000). AID 778;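 active = CYP2C19 inhibition above a set limit at 5 µM in the primary screen, cut at about 50% in these data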;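 note: plate controls were negative control wells for no effect and 2.5 mM tranylcypromine positive control for full effect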
CYP2C9 act: activators of human CYP2C9. activation factor at 5 µM. recombinant CYP2C9, luciferin-H conversion, luminescence; active compounds read high; factor 1 = untreated enzyme, 0 = blocked. AID 1024. actives 1.4% (n = 96,000);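 active = activation factor of 2 or more for CYP2C9 at a 5 µM dose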;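 note: 0 = sulfaphenazole-blocked wells and 1 = vehicle-only wells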
Cav3 T inh: human Cav3.2 channel inhibition, primary screen. actives 4% (n = 100,000). B-score at 10 µM. Cav3.2-expressing cells, Fluo-4 calcium fluorescence FDSS; active compounds read low. AID 449739;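 active = single-dose well whose peak fluorescence ratio is a statistical outlier from its plate by either plate-standardised score or position-corrected B-score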
An asterisk follows results filed as active; / = no result given. Only some compounds are listed: those with a hit (about 27% of all), similar ones and a draw of the others.

SMILES	CYP2C19 activ	CYP2C9 inhib	CYP2C19 inhib	CYP2C9 act	Cav3 T inh
CCCc1c(C)[nH]c2ccc(NC(C)=O)cc2c1=O	0.9	43	6	0.6	-0.18
Cc1ccc(Nc2nc(N)nc(CN3CCN(C)CC3)n2)cc1	1.2	-29	-19	1.3	-0.52
CCn1c(SCc2cccc(C)c2)nnc1-c1ccccc1	0	5	97*	1	-1.5
CCCC(=O)Nc1nnc(COC)s1	1	18	-4	0.8	0.46
COc1cc(NC(=O)c2cccc(Cl)c2)c(OC)cc1NC(=O)CN1CCOCC1	1	14	-2	0.9	-0.53
COc1ccccc1CCC(=O)Nc1nc2ccccc2[nH]1	0.4	1	62*	1	-2.6
Cn1nc(C(F)(F)F)c(C(=O)Nc2ccc(F)cc2F)c1Oc1cccc(Cl)c1	0.9	22	14	0.8	-2
COc1cc2c(cc1OC)CN(Cc1ccc(C)s1)CC2	0.1	33	86*	0.7	0.064
COc1ccc(-c2nnn(CC(=O)N(CC(=O)NCCC(C)C)Cc3cccs3)n2)cc1OC	0.6	49	43	0.5	-2.5
Cc1onc(-c2ccccc2)c1C(=O)Nc1cccc2nsnc12	0.6	10	39	0.9	0.081
CCC(C)NC(=O)c1ccccc1NC(=O)C(C)N(c1ccccc1)S(C)(=O)=O (stereo not drawn)	0.4	49	59*	0.5	/
CCOc1ccccc1OCCCC(=O)N1CCN(S(=O)(=O)c2cccc(F)c2)CC1	0.3	36	75*	0.6	0.46
O=c1ccccn1Cc1c(F)cccc1Cl	0.5	23	50*	0.8	0.84
COc1ccc(C2CC(c3cccs3)=NN2C(=O)CSC2=NN3CCCC(=O)N=C3S2)cc1 (stereo not drawn)	1	25	3	0.7	-0.029
O=S(=O)(Nc1ccc(S(=O)(=O)Nc2cccc3ccccc23)cc1)c1ccccc1	0.2	90*	83*	0.1	-5.7
CCCCCC(=O)Nc1cccc(C2=NOC3(C2)C[C@H](C(N)=O)N(C(=O)CC#N)C3)c1 (stereo partly drawn)	/	/	/	/	0.41
CCCC/C(C)=N/NC(=O)C(=O)NCCc1ccccc1	1	15	2	0.8	-1
Cc1ccc(NC(=O)c2oc3c(c2C)C(=O)CC(C)(C)C3)cc1	0.2	11	77*	0.9	0.058
Cc1csc(NC(=O)C2CCC(C)(C(=O)O)C2(C)C)n1 (stereo not drawn)	1.1	-5	-5	1	-0.32
Cc1ccc(C(=O)Nc2ccc3c(c2)nc2n3CCSC2)cc1	1	10	4	0.9	3.9
CCCCCCOC(=O)Cc1c(C)nc(-c2ccccc2)[nH]c1=O	0.8	-2	22	1	-1.6
Cc1ccc(N2CC(C(=O)N3CCc4ccccc4C3)CC2=O)cc1 (stereo not drawn)	0.6	67*	37	0.3	-0.0012
COc1ccc(NC(=O)N(Cc2cc3cc(OC)ccc3[nH]c2=O)CC2CCCO2)cc1 (stereo not drawn)	1	23	-4	0.8	0.19
COc1ccc(OCCOC(=O)Nc2ccccc2)cc1	0.2	45	82*	0.6	-3
CSc1ccc(CNc2ccc(Cl)cc2)cc1	0	3	96*	1	0.31
SMILES	CYP2C19 activ	CYP2C9 inhib	CYP2C19 inhib	CYP2C9 act	Cav3 T inh
O=C1CC(N2CCN(S(=O)(=O)c3cccc(C(F)(F)F)c3)CC2)C(=O)N1Cc1ccccc1 (stereo not drawn)	0.4	-20	59*	1.2	-1.7
NC(=O)c1cc2cc(Cl)ccc2oc1=O	1.1	-11	-5	1.1	0.18
CCCOc1cccc(C(=O)N(Cc2ccco2)C2CCS(=O)(=O)C2)c1 (stereo not drawn)	/	/	/	/	0.98
O=C(NCc1ccc2c(c1)OCO2)c1ccc2c(c1)C(=O)N(Cc1cccnc1)C2=O	0.9	51*	7	0.5	-1.3
Cc1ccc(O)c(C2=NOC(O)(C(F)(F)F)C2)c1 (stereo not drawn)	0.3	17	68*	0.8	-1.1
CCC1CCCCN1C(=O)COc1cc(=O)n(C)c2ccccc12 (stereo not drawn)	0.4	8	59*	0.9	0.044
CCCCc1nnc(NC(=O)C(C)Sc2nc(C)cc(=O)[nH]2)s1 (stereo not drawn)	0.9	23	13	0.8	1
Clc1ccc(-c2nc3ccccc3n2OCc2ccccc2)cc1	1	-5	-3	1.1	-0.56
c1ccc(CN2CCC3(CC2)Nc2ccccc2CO3)cc1	0.1	8	91*	0.9	0.31
CCN(C(C)=O)c1nnc(CSc2nc3ccccc3s2)s1	0.1	2	88*	1	-0.88
Cc1ccc(CSc2nc3ccncc3n2CC(=O)Nc2cc(C)cc(C)c2)cc1	/	/	/	/	0.051
CN(Cc1ccco1)C(=O)Cn1c(=O)oc2cc(S(=O)(=O)NCc3ccccc3)ccc21	0	1	98*	1	/
Cc1nc(S(=O)(=O)c2cccc(Cl)c2)nc2c1CCC2	0.9	-173	10	2.7*	/
COc1ccc(S(=O)(=O)N(C)CC(=O)Nc2ccccc2C(F)(F)F)cc1OC	0.2	-92	76*	1.9	-0.022
COc1ccc(N2CCN(Cc3cc4c(cc3O)CCC4)CC2)cc1	0.8	92*	24	0.1	-0.048
O=C(c1ccco1)N1N=C(c2cccs2)CC1c1ccc(F)cc1 (stereo not drawn)	0.7	44	30	0.6	-2.5
Cc1cc(C)cc(-c2nnc(SCC(=O)N3CCN(C(=O)c4ccco4)CC3)o2)c1	0.5	-103	50	2*	-0.052
CC1CCCN(c2nc3c(c(=O)n(C)c(=O)n3C)n2CCSc2nc3ccccc3s2)C1 (stereo not drawn)	0.6	43	40	0.6	-6.9*
O=C(c1ccco1)[C@@H]1[C@@H]2C(=O)N(c3ccc(F)cc3)C(=O)[C@@H]2C2c3ccccc3C=CN21 (stereo partly drawn)	0.9	15	5	0.9	-0.24
CC1CCN(S(=O)(=O)c2cccc(C(=O)NCc3cccs3)c2)CC1	0.9	28	15	0.7	-7.3*
Cc1nc2[nH]c(=O)c3c(n2n1)NC1=C(C(=O)CC(C)(C)C1)C3c1ccccc1 (stereo not drawn)	1	67*	0	0.3	-0.34
CCCCCc1c(C)nc(Nc2ccccc2)[nH]c1=O	0.6	12	42	0.9	-0.42
COc1ccc(N2CCN(C(c3cccs3)C(C)NC(=O)c3ccco3)CC2)cc1 (stereo not drawn)	/	/	/	/	0.023
O=[N+]([O-])c1ccc(N2CCCCC2)c(Cl)c1N1CCCCC1	0.6	50*	41	0.5	-0.38
Cc1ccc(N(CC(=O)N/N=C/c2cc(C)n(-c3ccccc3)c2C)S(C)(=O)=O)c(C)c1	0.8	21	18	0.8	-6.7*
SMILES	CYP2C19 activ	CYP2C9 inhib	CYP2C19 inhib	CYP2C9 act	Cav3 T inh
COc1ccc(CCNC(=O)c2cccnc2)cc1OC	0.6	-13	45	1.1	0.79
O=C(Nc1ccccc1)C1CCN(c2nccs2)CC1	0.2	30	85*	0.7	0.47
O=C(Oc1ccc(Cl)c2cccnc12)c1ccco1	0.5	24	53*	0.8	0.34
CC1CCCC(C)N1S(=O)(=O)c1ccc(S(=O)(=O)NCCc2ccncc2)cc1 (stereo not drawn)	/	/	/	/	-0.15
COc1ccc2cc(CCNC(=O)c3c(-c4ccccc4Cl)noc3C)c(=O)[nH]c2c1	0.6	67*	43	0.3	/
CC(C)C(NC(=O)CN(c1cccc(F)c1)S(C)(=O)=O)C(C)C	/	/	/	/	0.41
COc1cc(C(=O)N2CCN(c3ncnc4sc(C)c(C)c34)CC2)cc(OC)c1OC	0.3	70*	73*	0.3	1.2
